Screening results from PubChem BioAssay.
Pf growth 48h – Primary qHTS for delayed death inhibitors of the malarial parasite plastid, 48 hour incubation. Potency, µM (highest dose often 28.7 µM), actives largely listed as inhibitors. 310,000 compounds, 5.9% hits. P. falciparum luciferase growth in erythrocytes, 48 h
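First compound was added to culture medium, then infected red cells at 0.1% parasitemia and 2% hematocrit (final). After incubation at 37 C under 5% CO2, luciferase detection reagent was dispensed and light output recorded.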
LmPK inh – qHTS Assay for Inhibitors of Leishmania Mexicana Pyruvate Kinase (LmPK) | AID 1721, 2009 | Q27686 | 290,000 compounds, 0.37% hits | purified LmPK, Kinase-Glo ATP luminescence, 1 h | Potency, µM (highest dose often 57.5 µM), most hits filed as inhibitors
Target sequence (Q27686 whole entry, looked up): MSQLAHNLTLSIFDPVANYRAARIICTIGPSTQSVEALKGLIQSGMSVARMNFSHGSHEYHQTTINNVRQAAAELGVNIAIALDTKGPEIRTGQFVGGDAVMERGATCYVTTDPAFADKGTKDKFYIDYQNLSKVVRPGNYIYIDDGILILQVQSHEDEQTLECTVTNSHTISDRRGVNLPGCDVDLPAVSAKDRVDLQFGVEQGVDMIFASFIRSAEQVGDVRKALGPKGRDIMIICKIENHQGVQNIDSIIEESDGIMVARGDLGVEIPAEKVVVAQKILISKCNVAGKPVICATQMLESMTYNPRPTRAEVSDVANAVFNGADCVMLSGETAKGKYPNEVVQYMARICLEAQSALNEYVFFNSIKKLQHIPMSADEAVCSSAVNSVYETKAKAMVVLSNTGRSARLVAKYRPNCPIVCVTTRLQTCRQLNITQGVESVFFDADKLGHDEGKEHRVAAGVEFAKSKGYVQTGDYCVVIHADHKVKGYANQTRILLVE
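Pyruvate kinase activity monitored as ATP production (luciferase luminescence). Conditions: 0.1 nM enzyme, 0.5 mM PEP, 0.1 mM ADP, 1 h, RT; normalized against uninhibited and no-enzyme wells.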
Shiga toxin inh – A qHTS for Small Molecule Inhibitors of Shiga Toxin. Vero cells, Shiga toxin protein synthesis inhibition reporter. inhibition, % at 38.7 µM. 290,000 compounds, 9.2% hits. AID 2315, 2010; in the data active means inhibition mostly above about 28%, no sharp cut-off; inactive means mostly below about 43%
Pf growth 96h – Primary qHTS for delayed death inhibitors of the malarial parasite plastid, 96 hour incubation; Potency, µM (top dose mostly 28.7 µM), usual class: inhibitors; P. falciparum luciferase reporter growth, 96 h; 320,000 compounds, 6.9% hits
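Infected RBCs, 2% Hct / 0.05% parasitemia final; luciferase-reporter P. falciparum; cpd 96 h, 37 C, 5% CO2; luciferase detection reagent; luminescence.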
CHX counter – Cycloheximide Counterscreen for Small Molecule Inhibitors of Shiga Toxin; max response, %; cell reporter, cycloheximide protein synthesis inhibition counterscreen; AID 2314, 2010; 300,000 compounds, 12% hits; in the data active means max response mostly above about 13%, no sharp cut-off; inactive means mostly below about 14%; further: read at 38.3 µM for the half of the compounds with a filed dose
A number is an active result; i = inactive; ? = inconclusive; nt = no result shown; [ ] = another dose, or the depositor's remark. Rows were chosen to be rich in hits. Some 22% of all compounds tested hit in one or more screens of this group. Unless noted, the call rests on the fitted dose curve; in most records, active means well fitted inhibition curve with a large enough effect; inconclusive means small, poorly fitted or top-dose-only effect, or another doubt; inactive means no such curve, though single readings can be large or run the other way.

SMILES | Pf growth 48h | LmPK inh | Shiga toxin inh | Pf growth 96h | CHX counter
COc1ccc(NC(=O)CCSCCC(=O)Nc2ccc(OC)cc2OC)c(OC)c1 | i | i | i | ? | i
O=C(O)c1ccc(NC(=O)[C@H](Cc2ccc(O)cc2)NC(=O)c2ccccc2)cc1 | i | nt | i | i | i
COc1ccc(/C=C2/SC(=O)N(CCNC(=O)CC(NC(C)=O)c3ccccc3)C2=O)cc1 (stereo not drawn) | i | i | i | ? | 20.9
COc1ccc(NS(=O)(=O)c2ccc(C)c(NC(=O)CN3C(=O)NC4(CCCC4)C3=O)c2)cc1 | ? | nt | nt | i | nt
Cc1cc(C)c(CSc2ncc(-c3ccc([N+](=O)[O-])cc3)[nH]2)c(C)c1 | ? | i | i | ? | i
O=C(N/N=C/C(Cl)=C/c1ccc([N+](=O)[O-])cc1)C(=O)Nc1ccc(C(=O)O)cc1 | 12µM | i | i | ? | i
CCc1ccc(CNC(=O)C2CCCN(c3nn4c(=O)cc(C)nc4s3)C2)cc1 (stereo not drawn) | ? | i | i | ? | i
CC(C)c1ccccc1-n1c(SCc2cc(=O)oc3ccc4ccccc4c23)nnc1-c1cccnc1 | 13µM | i | i | 8.3µM | i
CCOc1ccccc1N1CCN(C(=O)NCc2ccc(C)cc2)CC1 | ? | i | i | i | i
Cn1cccc1Cc1nnc(SCC(=O)NCc2ccccc2)n1-c1ccc(F)cc1 | nt | i | i | ? | i
Cc1ccc(-c2ccc(C(=O)NCc3ccc(Cl)cc3)o2)c2ccccc12 | ? | i | i | ? | i
O=C(/C=C/c1cccs1)Nc1ccc(Br)cn1 | i | i | 60 | i | 43
O=C(NCc1cccnc1)c1noc2c1CCCC2 | i | i | i | ? | i
O=C(Nc1ccc(Oc2cccnc2)cc1)C1CCN(Cc2ccccc2F)CC1 | ? | i | i | 5.9µM | i
CN(C(=O)c1cccc(COc2ccc(Cl)cc2Cl)c1)c1ccccc1 | i | i | 185.1 | ? | 170.6
CC(C)=CCc1c(O)cc2oc3c(CC=C(C)C)c(O)c(O)c(CC=C(C)C)c3c(=O)c2c1O | 13.1µM | i | i | i | i
COc1ccc(OC)c(N(CC(=O)Nc2ccc3c(c2)OCO3)S(=O)(=O)c2ccccc2)c1 | ? | i | i | ? | i
Cc1nc2ccccc2c(N)c1C(=O)/C=C/c1ccccc1 | 5.86µM | i | i | ? | i
O=C(O)/C=C/c1cnn(-c2ccccc2)c1 | i | ? | i | i | 21
CCC(C)c1ccc(NC(=S)NN2CCOCC2)cc1 (stereo not drawn) | i | i | 87.3 | ? | 42.3
CCN=C1S/C(=C\c2ccc(O)c(OCC)c2)C(=O)N1CC | i | i | i | ? | i
Cc1ccc(C(=O)Nc2ccc3ccccc3c2)cc1 | i | i | i | ? | i
CCCC(=O)N1CCc2cc(-c3nc(N)sc3C)ccc21 | i | i | 79.2 | i | 49.4
CN(C)CCN(Cc1ccc(Cl)cc1)c1ccccn1 | ? | i | i | ? | i
CCOc1ccc(-c2nonc2NC(=O)c2ccco2)cc1OCC | 0.37µM | i | 36 | ? | i
SMILES | Pf growth 48h | LmPK inh | Shiga toxin inh | Pf growth 96h | CHX counter
COc1cc(OC)c(N2CC(C(=O)Nc3cccc(C(=O)NC4CC4)c3)CC2=O)cc1Cl (stereo not drawn) | i | nt | nt | i | nt
O=[N+]([O-])c1ccc(C[n+]2cccc3ccccc32)cc1 | 10µM | i | i | ? | i
Cn1cccc1Cc1nnc(SCC(=O)N2CCN(c3ccccc3)CC2)n1-c1ccc(F)cc1 | ? | i | i | 1.5µM | i
O=c1c2ccccc2ncn1Cc1ccc(Cl)cc1 | i | i | i | ? | i
O=C(N1CCc2ccc(S(=O)(=O)N3CCN(S(=O)(=O)c4ccc5c(c4)OCCO5)CC3)cc2C1)C(F)(F)F | nt | nt | i | nt | i
CN1CCN(C(=O)N2c3ccccc3C=Cc3ccccc32)CC1 | i | i | i | ? | i
COc1ccc(-c2cc(-c3ccc(OC)cc3)[nH]n2)cc1 | nt | i | i | i | 35
CCc1nonc1NC(=O)c1oc2c(C)c(C)ccc2c1C | ? | i | i | i | i
O=C(c1ccco1)N1CCN(CCOc2ccc(F)cc2)CC1 | i | i | i | i | i
CCOC(=O)c1sc(N)c(C(=O)OCC)c1C | i | i | 81 | i | 51
CCOc1cccc(CN2CCC(n3nccc3NC(=O)c3ccc4c(c3)OCO4)CC2)c1 | ? | i | i | i | i
CC(=O)N(/C=C1\SC(=S)N(c2ccccc2)C1=O)c1ccccc1 | i | i | i | i | i
COc1ccc(NC(=S)Nc2ccc(N(C)C(C)=O)cc2)cc1 | i | i | i | i[1.15 µM] | i
CCN1/C(=C/C(=O)c2ccco2)Sc2ccccc21 | i | i | i | i | 24.4
N/C(=N\OC(=O)c1cc(Cl)ccc1Cl)c1ccccn1 | i | i | 64 | ? | 25
CCCC(C(=O)Nc1ccc(S(=O)(=O)N2CCOCC2)cc1)c1ccccc1 (stereo not drawn) | 13.1µM | nt | nt | 9.28µM | nt
Cc1c(C)n2c(SCC(=O)N3CCCCC3)nnc2[nH]c1=O | i | nt | nt | ? | nt
O=C(CSc1nnc(-c2ccco2)n1Cc1ccccc1)NC(=O)NCc1ccccc1 | ? | i | i | 12µM | i
CC(C)(C)C(=O)Nc1ccccc1N1CCN(C(=O)c2ccc(Cl)cc2)CC1 | 10µM | i | i | ? | i
N#Cc1ccccc1CCN1C(=O)c2ccccc2C1=O | i | i | nt | i | 40.6
COc1ccccc1N1CCN(/N=C/c2cc([N+](=O)[O-])ccc2Cl)CC1 | i | i | i | i | i
C=CCn1c(C)nnc1SCC(=O)Nc1ccccc1C(=O)NC1CC1 | ? | nt | nt | i | nt
O=C(NCC1CCCCC1)c1cc2ccccc2cc1O | 1.31µM | i | 74.1 | 1.65µM | 31.8
O=C(CCCCC(=O)NNC(=O)COc1ccccc1)NNC(=O)COc1ccccc1 | i | i | i | i | i
COc1cccc(/C=C/C(=O)NCc2ccc3c(c2)OCO3)c1 | i | i | i | i | i
CC(=O)Nc1c2c(nn1-c1ccccc1C)CS(=O)(=O)C2 | i | i | i | i | i
CC(NC(=O)C1CCC(C(C)(C)C)CC1)C(c1ccccc1)N1CCOCC1 (stereo not drawn) | ? | i | i | 10µM | i
CCOc1cc(-n2cnnn2)c(OCC)cc1NC(=O)c1cnccn1 | i | i | i | 5.22µM | i
CCNC(=O)c1ccc(NC(=O)CC2SC(N3CCCC3)=NC2=O)cc1 (stereo not drawn) | i | nt | nt | i | nt
COCCNC(=O)CCC1CCN(Cc2cccc(Oc3ccccc3)c2)CC1 | i | i | i | ? | i
